The full data set covers some 7,900 targets. This sample favours those with a hit. About 0.6% of all pairs of compound and target were hits. A number with no mark means an inactive call.
Legend:
Assay in all cases: log2 fold change, soluble protein after heating vs DMSO (PISA); higher = thermal stabilisation; K562 cells, 10 uM, 30 min; active = over 0.2 and 3.5 SD of the protein, either way, in both replicates (recomputed)
[1] = compound: NC(=O)Nc1cc(-c2cccc(F)c2)sc1C(=O)N[C@H]1CCCNC1
Procedure, shortened: (§1)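 K562 cells (2×10^6 cells/mL) were treated with 10 μM compound for 30 min, and aliquots were heated for 3 min over 48°C-58°C. Pooled aliquots were extracted in PBS with 0.5% NP-40 at 4°C, and the supernatant after 21,000xg for 90 min was measured by TMTpro 16plex LC-MS/MS with channel sums equalised. Reported thermal stability, relative to control samples and from duplicates, is a log2 fold change.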

[2] = compound: NC(=O)c1cnc(N[C@@H]2CCCC[C@@H]2N)nc1Nc1cccc(-n2nccn2)c1
Procedure, shortened: as §1

[3] = compound: NC1(c2ccc(-c3nc4ccn5c(=O)[nH]nc5c4cc3-c3ccccc3)cc2)CCC1
Procedure, shortened: as §1

[4] = compound: NCC(=O)Nc1ccc(-n2nc(C(F)(F)F)cc2-c2ccc3c(ccc4ccccc43)c2)cc1
Procedure, shortened: as §1

[5] = compound: Nc1ccccc1NC(=O)c1ccc(CNC(=O)OCc2cccnc2)cc1 [entinostat]
Procedure, shortened: as §1

[6] = compound: O=C(CCCCCCC(=O)Nc1ccccc1)NO [vorinostat]
Procedure, shortened: as §1

[7] = compound: O=C(CCCCCCNC(=O)c1cnc(N(c2ccccc2)c2ccccc2Cl)nc1)NO [citarinostat]
Procedure, shortened: as §1

[8] = compound: O=C(O)c1ccc2c(c1)nc(Nc1cccc(Cl)c1)c1ccncc12 [silmitasertib]
Procedure, shortened: as §1

[9] = compound: O=C1NC(=O)C(c2cnc3ccccn23)=C1c1cn2c3c(cc(F)cc13)CN(C(=O)N1CCCCC1)CC2
Procedure, shortened: as §1

[10] = compound: c1cc(OCCN2CCCCC2)cc(-c2n[nH]c3ccc(-c4nnc[nH]4)cc23)c1
Procedure, shortened: as §1

UniProt Q9BV86, sequence (Q9BV86 whole entry, looked up): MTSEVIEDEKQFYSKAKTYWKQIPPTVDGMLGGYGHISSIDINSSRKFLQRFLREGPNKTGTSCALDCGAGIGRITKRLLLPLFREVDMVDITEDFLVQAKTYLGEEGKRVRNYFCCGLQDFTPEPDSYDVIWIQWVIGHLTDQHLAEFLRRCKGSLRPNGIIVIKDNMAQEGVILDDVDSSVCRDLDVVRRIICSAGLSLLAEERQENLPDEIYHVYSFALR
UniProt O75251, sequence (O75251 whole entry, looked up): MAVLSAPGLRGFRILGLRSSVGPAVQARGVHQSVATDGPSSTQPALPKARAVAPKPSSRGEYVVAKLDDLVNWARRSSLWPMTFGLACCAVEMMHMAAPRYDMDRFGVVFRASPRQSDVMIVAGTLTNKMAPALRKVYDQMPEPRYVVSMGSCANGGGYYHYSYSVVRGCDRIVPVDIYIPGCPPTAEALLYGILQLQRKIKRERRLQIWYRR
UniProt O95747, sequence (O95747 whole entry, looked up): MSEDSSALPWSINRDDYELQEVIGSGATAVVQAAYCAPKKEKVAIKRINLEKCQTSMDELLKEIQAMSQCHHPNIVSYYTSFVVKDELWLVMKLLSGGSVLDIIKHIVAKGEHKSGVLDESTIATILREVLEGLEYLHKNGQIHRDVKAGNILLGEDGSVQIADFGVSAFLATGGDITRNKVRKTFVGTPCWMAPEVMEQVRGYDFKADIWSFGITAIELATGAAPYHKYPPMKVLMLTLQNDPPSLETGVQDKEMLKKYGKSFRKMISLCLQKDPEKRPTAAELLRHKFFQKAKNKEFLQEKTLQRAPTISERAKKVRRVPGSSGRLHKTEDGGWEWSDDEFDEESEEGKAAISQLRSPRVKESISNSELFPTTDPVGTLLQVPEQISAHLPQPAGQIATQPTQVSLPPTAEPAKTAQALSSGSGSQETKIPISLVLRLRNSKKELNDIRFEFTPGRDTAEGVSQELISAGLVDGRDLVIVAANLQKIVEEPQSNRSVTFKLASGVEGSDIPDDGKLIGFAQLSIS
UniProt Q13952, sequence (Q13952 whole entry, looked up): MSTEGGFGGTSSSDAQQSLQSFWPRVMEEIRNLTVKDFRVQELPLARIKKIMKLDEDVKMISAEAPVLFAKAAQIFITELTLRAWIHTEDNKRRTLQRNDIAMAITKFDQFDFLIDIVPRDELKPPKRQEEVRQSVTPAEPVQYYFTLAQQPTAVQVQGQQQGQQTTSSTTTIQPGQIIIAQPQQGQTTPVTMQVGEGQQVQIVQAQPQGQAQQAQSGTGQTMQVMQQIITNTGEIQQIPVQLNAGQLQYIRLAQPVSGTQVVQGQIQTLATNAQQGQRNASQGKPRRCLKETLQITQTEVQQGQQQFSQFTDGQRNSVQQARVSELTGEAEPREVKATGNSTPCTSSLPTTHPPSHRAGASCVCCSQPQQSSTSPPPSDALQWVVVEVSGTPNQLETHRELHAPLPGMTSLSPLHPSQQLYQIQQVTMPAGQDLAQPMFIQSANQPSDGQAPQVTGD
UniProt P52948, sequence (P52948 whole entry, looked up): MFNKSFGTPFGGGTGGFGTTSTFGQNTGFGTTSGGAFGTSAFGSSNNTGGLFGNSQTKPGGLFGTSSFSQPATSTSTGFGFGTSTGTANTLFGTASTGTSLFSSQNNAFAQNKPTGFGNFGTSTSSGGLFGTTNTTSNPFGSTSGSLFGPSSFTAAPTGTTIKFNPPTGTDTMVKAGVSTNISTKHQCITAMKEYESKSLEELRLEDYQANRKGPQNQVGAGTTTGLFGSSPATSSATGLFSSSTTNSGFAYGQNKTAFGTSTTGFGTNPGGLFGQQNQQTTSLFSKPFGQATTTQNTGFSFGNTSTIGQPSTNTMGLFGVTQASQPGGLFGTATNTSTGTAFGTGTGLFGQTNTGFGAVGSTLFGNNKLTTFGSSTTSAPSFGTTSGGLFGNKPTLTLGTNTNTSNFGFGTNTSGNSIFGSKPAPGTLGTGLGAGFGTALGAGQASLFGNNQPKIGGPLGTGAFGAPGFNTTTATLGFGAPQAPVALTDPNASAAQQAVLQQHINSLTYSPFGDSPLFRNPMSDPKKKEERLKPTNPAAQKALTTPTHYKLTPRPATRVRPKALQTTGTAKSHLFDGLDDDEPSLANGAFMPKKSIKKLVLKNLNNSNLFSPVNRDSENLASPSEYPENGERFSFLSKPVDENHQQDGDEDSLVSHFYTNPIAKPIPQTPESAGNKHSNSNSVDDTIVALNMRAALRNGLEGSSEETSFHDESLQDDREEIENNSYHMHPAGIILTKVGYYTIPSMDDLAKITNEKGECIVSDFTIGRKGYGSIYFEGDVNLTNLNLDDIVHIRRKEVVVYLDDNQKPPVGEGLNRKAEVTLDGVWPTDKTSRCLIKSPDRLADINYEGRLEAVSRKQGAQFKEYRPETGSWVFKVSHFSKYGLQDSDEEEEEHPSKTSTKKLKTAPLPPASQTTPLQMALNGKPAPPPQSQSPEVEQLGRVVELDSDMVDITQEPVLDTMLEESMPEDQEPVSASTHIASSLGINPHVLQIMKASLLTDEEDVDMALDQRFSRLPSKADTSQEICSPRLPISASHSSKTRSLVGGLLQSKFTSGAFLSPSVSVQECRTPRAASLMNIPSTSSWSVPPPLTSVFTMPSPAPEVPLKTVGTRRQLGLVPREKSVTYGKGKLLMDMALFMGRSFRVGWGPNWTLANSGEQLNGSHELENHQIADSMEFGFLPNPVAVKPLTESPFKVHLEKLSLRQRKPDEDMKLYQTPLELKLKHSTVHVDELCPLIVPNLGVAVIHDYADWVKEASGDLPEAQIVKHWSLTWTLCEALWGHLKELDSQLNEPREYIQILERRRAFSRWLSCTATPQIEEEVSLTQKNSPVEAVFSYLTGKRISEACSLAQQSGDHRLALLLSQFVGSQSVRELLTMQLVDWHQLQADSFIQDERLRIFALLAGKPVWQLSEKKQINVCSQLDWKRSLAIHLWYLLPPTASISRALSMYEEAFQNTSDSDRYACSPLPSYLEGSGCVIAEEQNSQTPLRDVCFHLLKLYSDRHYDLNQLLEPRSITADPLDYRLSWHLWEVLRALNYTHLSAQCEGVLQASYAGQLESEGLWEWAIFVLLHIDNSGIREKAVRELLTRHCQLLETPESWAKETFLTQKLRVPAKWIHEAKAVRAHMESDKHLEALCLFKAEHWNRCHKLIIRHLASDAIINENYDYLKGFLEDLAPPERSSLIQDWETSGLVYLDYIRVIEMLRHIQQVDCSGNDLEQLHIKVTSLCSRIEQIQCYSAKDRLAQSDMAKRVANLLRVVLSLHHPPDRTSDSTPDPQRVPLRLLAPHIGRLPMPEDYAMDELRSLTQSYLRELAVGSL
UniProt Q9NR45, sequence (Q9NR45 whole entry, looked up): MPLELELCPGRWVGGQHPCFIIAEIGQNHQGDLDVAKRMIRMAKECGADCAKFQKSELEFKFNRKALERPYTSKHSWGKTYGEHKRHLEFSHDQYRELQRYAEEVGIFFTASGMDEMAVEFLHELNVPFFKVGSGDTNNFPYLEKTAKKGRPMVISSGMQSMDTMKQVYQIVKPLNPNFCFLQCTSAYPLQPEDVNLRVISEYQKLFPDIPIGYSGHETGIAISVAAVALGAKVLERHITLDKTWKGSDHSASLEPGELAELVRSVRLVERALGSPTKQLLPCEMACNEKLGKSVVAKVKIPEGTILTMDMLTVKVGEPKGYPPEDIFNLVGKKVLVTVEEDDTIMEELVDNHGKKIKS
UniProt Q00013, sequence (Q00013 whole entry, looked up): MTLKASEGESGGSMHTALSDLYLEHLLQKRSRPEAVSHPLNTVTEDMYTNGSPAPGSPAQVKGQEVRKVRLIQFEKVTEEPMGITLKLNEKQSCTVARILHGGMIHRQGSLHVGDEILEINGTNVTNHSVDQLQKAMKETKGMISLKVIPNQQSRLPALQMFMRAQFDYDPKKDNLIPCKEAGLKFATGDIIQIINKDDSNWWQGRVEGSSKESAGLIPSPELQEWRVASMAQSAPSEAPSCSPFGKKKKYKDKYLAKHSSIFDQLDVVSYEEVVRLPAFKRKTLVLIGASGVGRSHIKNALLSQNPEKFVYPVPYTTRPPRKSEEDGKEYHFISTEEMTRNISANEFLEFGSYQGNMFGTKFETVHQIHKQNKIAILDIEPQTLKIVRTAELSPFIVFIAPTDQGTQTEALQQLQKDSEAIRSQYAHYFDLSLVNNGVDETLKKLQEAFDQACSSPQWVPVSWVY
UniProt O00567, sequence (O00567 whole entry, looked up): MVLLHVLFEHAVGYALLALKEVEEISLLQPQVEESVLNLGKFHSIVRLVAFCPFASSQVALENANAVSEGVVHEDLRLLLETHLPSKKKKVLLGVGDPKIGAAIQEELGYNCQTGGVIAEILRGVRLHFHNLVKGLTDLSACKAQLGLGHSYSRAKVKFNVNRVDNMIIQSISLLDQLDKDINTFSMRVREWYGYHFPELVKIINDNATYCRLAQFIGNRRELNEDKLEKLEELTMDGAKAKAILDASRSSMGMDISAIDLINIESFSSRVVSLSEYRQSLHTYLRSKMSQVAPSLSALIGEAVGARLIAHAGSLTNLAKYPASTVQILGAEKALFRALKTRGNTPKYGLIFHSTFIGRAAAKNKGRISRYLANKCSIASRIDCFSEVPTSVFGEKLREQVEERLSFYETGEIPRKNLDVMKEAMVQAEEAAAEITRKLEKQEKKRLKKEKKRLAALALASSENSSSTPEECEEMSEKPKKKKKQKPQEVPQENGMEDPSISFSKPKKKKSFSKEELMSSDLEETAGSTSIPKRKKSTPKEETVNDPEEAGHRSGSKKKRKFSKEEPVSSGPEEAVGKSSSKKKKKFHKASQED
UniProt P15531, sequence (P15531 whole entry, looked up): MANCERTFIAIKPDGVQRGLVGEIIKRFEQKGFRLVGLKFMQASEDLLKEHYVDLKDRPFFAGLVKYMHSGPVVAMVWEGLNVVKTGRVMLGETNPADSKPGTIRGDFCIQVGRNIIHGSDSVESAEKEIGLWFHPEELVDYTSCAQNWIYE
UniProt Q8WVJ2, sequence (Q8WVJ2 whole entry, looked up): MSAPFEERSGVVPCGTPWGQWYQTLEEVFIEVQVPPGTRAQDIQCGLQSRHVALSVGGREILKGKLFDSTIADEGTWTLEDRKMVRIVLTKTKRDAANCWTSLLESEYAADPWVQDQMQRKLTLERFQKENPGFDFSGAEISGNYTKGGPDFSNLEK

Target	log2 fold change [1]	log2 fold change [2]	log2 fold change [3]	log2 fold change [4]	log2 fold change [5]	log2 fold change [6]	log2 fold change [7]	log2 fold change [8]	log2 fold change [9]	log2 fold change [10]
MTHFS (UniProt P49914)	-0.021	-0.028	-0.086	-0.135	0.007	-0.1	0.025	0.021	0.014	-0.057
NEDD4 isoform 4 (UniProt P46934)	-0.043	-0.027	-0.187	-0.074	0.029	-0.04	0.084	0.064	-0.008	0.013
NUP107 (UniProt P57740)	-0.009	-0.022	0.056	-0.032	-0.039	0.416	0.016	0.085	0.045	-0.109
MPP1 (UniProt Q00013)	-0.083	-0.015	-0.159	-0.067	0.047	0.093	0.036	0.022	0.027	-0.059
NUDT16 (UniProt Q96DE0)	0.02	0.08	-0.01	0.205 (active)	0	-0.069	0.018	0.016	-0.106	0.034
MRPS27 isoform 2 (UniProt Q92552)	0.067	-0.015	-0.105	-0.007	0.011	0.104	0.08	-0.04	0.049	-0.012
OXSR1 (UniProt O95747)	-0.014	-0.048	-0.151	-0.064	0.031	0.042	0.045	-0.071	-0.007	0.018
NOL7 (UniProt Q9UMY1)	0.107	0.131	0.316	0.177	-0.079	-0.042	-0.101	0.166	0.121	-0.218
NBN (UniProt O60934)	-0.021	-0.037	-0.078	-0.067	0.127	0.091	0.009	-0.055	-0.104	0
NA, A0A0B4J2A0	-0.025	0.029	-0.061	0.031	0.029	0.05	0.029	0.017	-0.059	-0.012
MINK1 (UniProt Q8N4C8)	0.006	-0.032	-0.097	0.005	0.045	0.057	0.077	-0.041	0.015	-0.119
NANS (UniProt Q9NR45)	0.043	-0.05	0.02	-0.032	0.014	0.116	0.032	-0.002	-0.011	0
NTMT1 (UniProt Q9BV86)	-0.035	0.027	0.077	-0.002	0.024	-0.089	-0.069	-0.028	-0.029	
NFYC (UniProt Q13952)	0.008	-0.079	-0.054	-0.027	-0.034	-0.057	-0.002	0.024	-0.058	-0.044
NOP56 (UniProt O00567)	0.162	0.14	0.197	0.103	-0.084	0.014	-0.058	0.096	0.09	-0.156
NMT2 (UniProt O60551)	0	-0.089	-0.168	-0.164	-0.004	-0.049	0.007	-0.028	-0.017	-0.491 (active)
NDUFS7 (UniProt O75251)	-0.025	-0.079	-0.113	-0.057	-0.011	0.103	0.013	-0.003	-0.066	-0.027
MYH10 isoform 3 (UniProt P35580)	0.014	-0.026	-0.102	-0.035	0.019	0.004	0.041	-0.008	-0.036	0.013
NSMCE4A (UniProt Q9NXX6)	0.181	0.059	0	-0.023	-0.087	-0.155	-0.018	0.149	-0.038	-0.067
NCOA7 (UniProt Q8NI08)	-0.061	-0.036	-0.068	-0.033	-0.067	0.026	-0.001	0.022	-0.093	-0.005
NUP98 (UniProt P52948)	0.018	-0.086	-0.025	-0.076	0	0.052	0.028	0.072	0.001	-0.073
MT-ND4 (UniProt P03905)	0.052	0.038	-0.046	-0.074	0.099	0.261	0.198	-0.011	0.088	-0.057
NPC1 (UniProt O15118)	0.002	0.039	-0.196	-0.017	-0.049	0.004	0.017	0.031	0.027	-0.106
NME1 isoform 2 (UniProt P15531)	0.012	-0.017	-0.003	-0.003	-0.064	0.103	-0.089	-0.138	-0.089	-0.253
NDUFB10 (UniProt O96000)	-0.062	-0.06	-0.054	-0.022	-0.034	-0.053	0.031	0.021	-0.018	-0.006
NCAPG (UniProt Q9BPX3)	-0.062	-0.036	-0.118	-0.06	0.073	0.101	0.067	0.1	0.005	-0.016
NUDCD2 (UniProt Q8WVJ2)	-0.108	-0.099	-0.056	-0.172	0.028	0.147	0.007	0.063	-0.183	-0.044
